Experimental data published in PubChem BioAssay.
Active and inactive are the calls of the source. Cut-off read from the data, not from the text of the source, unless noted: active = inhibition above about 33%; inactive = the rest. Numbered stars: 1 amine (or outer) side, 2 acyl side, 3 side chain; on linkers, the order of the positions; unused ones are H or OH. Bridge positions count the residues as written; N and C are the ends. Square brackets hold non-standard residues; d marks the D form. Peptide text beside a SMILES is read from it. ξ: configuration not given here. X1 = CC[C@H](CCC[C@@H](O)[C@@H](C)C(=O)O[C@H](C)[C@@H](C)C/C=C(C)/C(=C\C(=O)[*:1])OC)O[*:2]; NMeξIle = CC[C@H](C)C(NC)C(=O)O; NMeV = CN[C@H](C(=O)O)C(C)C; NMeS = CN[C@@H](CO)C(=O)O

Assays:
[1] = biological target: Nuclear receptor coactivator 3 (Homo sapiens) (UniProt Q9Y6Q9); assay: SRC3 coactivator transcriptional activity inhibitors, confirmation, cell-based, luminescence, quadruplicate (AID 588792;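 active = mean inhibition over 43.08%, the solvent-only control mean plus 3 SD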;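 note: 0% = DMSO treated cells and 100% = gossypol at 36 µM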); conditions: HEK293 GAL4-SRC3 luciferase reporter, at 3.6 µM, active compounds read high
[2] = system: transactivating tegument protein VP16 (Human herpesvirus 1), Gal4-VP16 luciferase reporter; assay: VP16 transactivation inhibitors, counter-screen for SRC3 inhibitor project, cell-based, luminescence, high throughput (AID 588794; in the data active = inhibition above about 30%); conditions: mammalian cells, VP16-driven luciferase reporter luminescence; at 3.6 µM; active compounds read high
[3] = biological target: Nuclear receptor coactivator 1 (Homo sapiens) (UniProt Q15788); assay: SRC1 coactivator transcriptional activity inhibitors, confirmation, cell-based, luminescence, quadruplicate (AID 588820;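 active = mean inhibition above 46.68%, the untreated control wells mean plus 3 SD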;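 note: 0% = DMSO wells and 100% = gossypol 36 µM treated wells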); conditions: HEK293 GAL4-SRC1 luciferase reporter, at 3.6 µM, active compounds read high
[4] = VP16 transactivation inhibitors, counter-screen for SRC1 inhibitor project, cell-based, luminescence, high throughput (AID 588824; in the data active = inhibition above about 25%); conditions: cell-based VP16 transactivation luciferase luminescence; at 3.6 µM; active compounds read high
[5] = StAR promoter reporter inhibitors, counter-screen for LRH-1 inverse agonist project, cell-based, luminescence, high throughput (AID 651611; in the data active = inhibition above about 28%); conditions: StAR promoter luciferase reporter counterscreen, at 3.6 µM, active compounds read high
[6] = biological target: Nuclear receptor subfamily 5 group A member 2 (Homo sapiens) (UniProt O00482); assay: LRH-1 (NR5A2) inverse agonists, retest, confirmation, cell-based, luminescence (AID 651613; in the data active = inhibition above about 42%;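 note: HEK293T cells co-transfected with LRH-1 and StAR promoter luciferase reporter; 0% = vehicle wells and 100% = parental cells lacking receptor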); conditions: cell-based LRH-1 luciferase reporter, inverse agonism; at 3.6 µM; active compounds read high
[7] = biological target: Steroidogenic factor 1 (Homo sapiens) (UniProt Q13285); assay: SF1 (NR5A1) inverse agonists, counter-screen for LRH-1 inverse agonist project, cell-based, luminescence, high throughput (AID 651614; in the data active = inhibition above about 44%;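 note: cells cotransfected with StAR promoter reporter and SF1 expression vector; 0% = vehicle on cells with receptor and 100% = vehicle on cells lacking receptor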); conditions: cell-based SF1 luciferase reporter, at 3.6 µM, active compounds read high
[8] = VP16 transactivation reporter inhibitors, counter-screen for LRH-1 inverse agonist project, cell-based, luminescence, high throughput (AID 651615); conditions: Gal4-VP16 luciferase reporter cells, at 3.6 µM, active compounds read high

Measured: inhibition

Nuclear receptor coactivator 3 (Homo sapiens), sequence (Q9Y6Q9 whole entry, looked up, the tested form may be a part): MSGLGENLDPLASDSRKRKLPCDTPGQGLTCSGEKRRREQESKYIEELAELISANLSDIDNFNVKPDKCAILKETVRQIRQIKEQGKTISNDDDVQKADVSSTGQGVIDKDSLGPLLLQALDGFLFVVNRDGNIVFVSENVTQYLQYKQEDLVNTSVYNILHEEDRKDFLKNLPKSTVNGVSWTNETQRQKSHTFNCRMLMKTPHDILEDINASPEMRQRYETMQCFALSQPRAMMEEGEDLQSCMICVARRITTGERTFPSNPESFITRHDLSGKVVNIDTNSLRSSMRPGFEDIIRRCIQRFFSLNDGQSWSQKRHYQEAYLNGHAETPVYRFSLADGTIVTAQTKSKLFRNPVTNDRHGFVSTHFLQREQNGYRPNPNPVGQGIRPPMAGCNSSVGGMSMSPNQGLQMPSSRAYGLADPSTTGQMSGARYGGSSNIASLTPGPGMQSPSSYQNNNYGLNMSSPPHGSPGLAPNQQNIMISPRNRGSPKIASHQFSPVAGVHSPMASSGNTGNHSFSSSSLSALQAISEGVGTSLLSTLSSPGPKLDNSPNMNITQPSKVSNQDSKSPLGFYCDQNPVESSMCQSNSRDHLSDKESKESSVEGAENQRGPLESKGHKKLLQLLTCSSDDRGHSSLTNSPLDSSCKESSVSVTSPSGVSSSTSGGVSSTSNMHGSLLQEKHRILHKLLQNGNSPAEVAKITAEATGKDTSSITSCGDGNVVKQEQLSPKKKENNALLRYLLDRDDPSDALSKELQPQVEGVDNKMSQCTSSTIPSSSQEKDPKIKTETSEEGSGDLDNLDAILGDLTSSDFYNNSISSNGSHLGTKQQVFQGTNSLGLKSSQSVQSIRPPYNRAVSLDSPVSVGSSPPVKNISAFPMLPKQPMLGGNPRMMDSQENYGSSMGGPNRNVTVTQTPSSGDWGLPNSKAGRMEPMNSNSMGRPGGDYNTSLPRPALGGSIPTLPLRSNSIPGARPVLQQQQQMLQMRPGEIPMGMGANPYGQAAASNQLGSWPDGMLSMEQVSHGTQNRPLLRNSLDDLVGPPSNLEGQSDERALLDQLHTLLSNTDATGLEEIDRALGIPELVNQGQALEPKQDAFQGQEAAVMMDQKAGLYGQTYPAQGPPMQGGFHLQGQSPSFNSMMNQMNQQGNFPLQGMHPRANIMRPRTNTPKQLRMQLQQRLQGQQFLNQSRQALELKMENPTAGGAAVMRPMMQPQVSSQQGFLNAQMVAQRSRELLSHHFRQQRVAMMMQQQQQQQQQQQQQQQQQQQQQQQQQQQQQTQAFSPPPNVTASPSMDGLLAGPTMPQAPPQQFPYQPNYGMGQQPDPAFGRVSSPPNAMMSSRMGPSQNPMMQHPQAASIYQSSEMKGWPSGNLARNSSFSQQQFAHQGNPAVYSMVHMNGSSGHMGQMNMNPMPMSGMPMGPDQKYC
Steroidogenic factor 1 (Homo sapiens), sequence (Q13285 whole entry, looked up, the tested form may be a part): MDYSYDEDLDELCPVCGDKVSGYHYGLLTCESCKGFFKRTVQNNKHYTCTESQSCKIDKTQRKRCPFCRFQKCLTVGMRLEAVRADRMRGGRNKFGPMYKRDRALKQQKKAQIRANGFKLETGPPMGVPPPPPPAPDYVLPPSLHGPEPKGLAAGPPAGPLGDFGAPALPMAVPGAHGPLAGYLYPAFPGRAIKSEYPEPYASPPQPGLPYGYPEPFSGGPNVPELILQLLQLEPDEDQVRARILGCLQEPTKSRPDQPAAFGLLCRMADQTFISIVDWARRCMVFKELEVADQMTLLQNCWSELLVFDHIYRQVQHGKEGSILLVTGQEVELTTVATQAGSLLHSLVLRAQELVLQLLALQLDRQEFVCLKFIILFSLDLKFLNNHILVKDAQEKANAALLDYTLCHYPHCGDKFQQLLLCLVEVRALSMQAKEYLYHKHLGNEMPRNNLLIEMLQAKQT
Nuclear receptor coactivator 1 (Homo sapiens), sequence (Q15788 whole entry, looked up, the tested form may be a part): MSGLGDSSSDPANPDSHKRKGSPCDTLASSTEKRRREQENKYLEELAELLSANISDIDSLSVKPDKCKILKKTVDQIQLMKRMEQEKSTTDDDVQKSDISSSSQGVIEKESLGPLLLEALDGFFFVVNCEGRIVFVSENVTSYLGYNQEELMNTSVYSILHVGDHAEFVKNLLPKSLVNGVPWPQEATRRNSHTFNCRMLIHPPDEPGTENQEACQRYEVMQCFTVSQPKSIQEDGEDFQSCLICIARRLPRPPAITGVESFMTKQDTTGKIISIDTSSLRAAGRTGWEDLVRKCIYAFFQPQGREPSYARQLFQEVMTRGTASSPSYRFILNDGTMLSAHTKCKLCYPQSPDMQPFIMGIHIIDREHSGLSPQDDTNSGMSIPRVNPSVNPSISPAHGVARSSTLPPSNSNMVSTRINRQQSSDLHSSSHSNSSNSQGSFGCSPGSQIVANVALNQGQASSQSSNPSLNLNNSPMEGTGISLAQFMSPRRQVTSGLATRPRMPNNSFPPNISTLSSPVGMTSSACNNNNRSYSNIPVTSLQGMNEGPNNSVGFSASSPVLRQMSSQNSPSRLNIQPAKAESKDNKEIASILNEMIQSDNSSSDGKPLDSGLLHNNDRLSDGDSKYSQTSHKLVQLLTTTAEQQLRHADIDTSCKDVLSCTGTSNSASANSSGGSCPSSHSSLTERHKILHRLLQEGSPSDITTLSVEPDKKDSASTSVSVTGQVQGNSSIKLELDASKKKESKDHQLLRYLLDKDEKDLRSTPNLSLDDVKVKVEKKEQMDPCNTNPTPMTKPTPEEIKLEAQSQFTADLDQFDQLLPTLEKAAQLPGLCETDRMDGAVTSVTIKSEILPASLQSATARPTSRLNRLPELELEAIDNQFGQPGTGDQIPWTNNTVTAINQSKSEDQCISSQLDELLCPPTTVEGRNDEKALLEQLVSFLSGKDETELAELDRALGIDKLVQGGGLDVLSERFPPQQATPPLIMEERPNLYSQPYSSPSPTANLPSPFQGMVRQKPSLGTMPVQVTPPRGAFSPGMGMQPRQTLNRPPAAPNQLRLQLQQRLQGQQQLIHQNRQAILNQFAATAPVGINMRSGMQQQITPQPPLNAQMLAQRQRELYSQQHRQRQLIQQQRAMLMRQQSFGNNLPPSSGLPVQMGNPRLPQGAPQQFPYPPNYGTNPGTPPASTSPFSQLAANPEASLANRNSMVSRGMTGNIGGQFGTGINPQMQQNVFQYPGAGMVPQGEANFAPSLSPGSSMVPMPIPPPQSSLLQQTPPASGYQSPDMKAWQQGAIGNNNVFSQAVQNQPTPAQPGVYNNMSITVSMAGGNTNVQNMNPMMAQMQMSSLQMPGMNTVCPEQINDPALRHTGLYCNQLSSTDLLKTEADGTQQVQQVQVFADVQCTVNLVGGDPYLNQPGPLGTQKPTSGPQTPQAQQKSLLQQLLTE
Nuclear receptor subfamily 5 group A member 2 (Homo sapiens), sequence (O00482 whole entry, looked up): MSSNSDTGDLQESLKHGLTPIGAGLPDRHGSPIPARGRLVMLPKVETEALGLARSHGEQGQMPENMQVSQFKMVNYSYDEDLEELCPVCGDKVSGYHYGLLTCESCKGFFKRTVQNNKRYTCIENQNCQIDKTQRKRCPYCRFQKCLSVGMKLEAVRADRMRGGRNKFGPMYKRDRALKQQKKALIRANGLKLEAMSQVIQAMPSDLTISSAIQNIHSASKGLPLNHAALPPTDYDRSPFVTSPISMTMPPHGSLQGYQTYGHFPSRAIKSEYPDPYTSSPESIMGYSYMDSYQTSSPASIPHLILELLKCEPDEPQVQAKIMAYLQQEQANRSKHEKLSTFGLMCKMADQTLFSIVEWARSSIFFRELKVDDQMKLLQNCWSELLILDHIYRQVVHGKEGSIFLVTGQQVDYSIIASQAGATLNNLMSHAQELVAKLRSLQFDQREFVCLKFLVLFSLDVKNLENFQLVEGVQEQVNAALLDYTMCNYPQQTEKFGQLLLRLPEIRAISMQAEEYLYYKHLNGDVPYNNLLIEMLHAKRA

Cn1c(=O)c2cc(NC(=O)CCc3ccc(O)cc3)ccc2n1Cc1cccc(C(F)(F)F)c1
inactive: [1] 34.4% | [3] 38.7%
active: [2] 64.2% | [4] 66% | [5] 63.3% | [6] 80% | [7] 80.1% | [8] 76.9%

Cc1cc(/C=C2\Sc3ccccc3N2C)cc(C)[n+]1CC1CCCO1 (configuration not stated)
inactive: [1] 37.1% | [3] 34%
active: [2] 77.1% | [4] 75.3% | [5] 77.8% | [6] 99.3% | [7] 90.5% | [8] 89%

Cc1cc(C)cc(NS(=O)(=O)c2ccc3c(c2)c(=O)n(C)c(=O)n3C)c1
inactive: [7] 41.3%
active: [1] 55.2% | [2] 36.5% | [3] 57.1% | [4] 38% | [5] 36.2% | [6] 54.4% | [8] 56.9%

CCC(C)n1ncn(-c2ccc(N3CCN(c4ccc(O)cc4)CC3)cc2)c1=O (configuration not stated)
inactive: [1] 32.4% | [3] 20.6%
active: [2] 51.9% | [4] 54.8% | [5] 63.1% | [6] 76.7% | [7] 70.8% | [8] 73.1%

CC(C)(C)c1ccc(/C=N/Nc2ccc(C(=O)O)cc2)cc1
active: [2] 32.6%
inactive: [1] 28.4% | [3] 13.3% | [4] 13.9% | [5] -5.93% | [6] -189% | [7] -79.9% | [8] -20.1%

CCOC(=O)c1cc2c(=Cc3ccc(N(C)C)cc3)c3ccccc3n2[n+]1C
active: [1] 46.2% | [2] 63.4% | [4] 59.5% | [5] 49.3% | [6] 105% | [7] 85.7% | [8] 90.4%
inactive: [3] 22.9%

CCC1(O)C(=O)OCc2c1cc1n(c2=O)Cc2cc3c(N)cccc3nc2-1 (configuration not stated)
active: [1] 89.6% | [2] 77.9% | [3] 54.4% | [4] 71.3% | [5] 83.6% | [6] 104% | [7] 92.1% | [8] 79.6%

CC(C)(C)c1ccc(-c2cn(-c3ccc(Br)cc3)c3[n+]2CCCS3)cc1
active: [1] 51.1% | [2] 59.4% | [3] 52.1% | [4] 61% | [5] 47.8% | [6] 107% | [7] 80.7% | [8] 89.2%

CN(C)CCNc1ccc(CO)c2oc3ccc(O)cc3c(=O)c12
active: [2] 31% | [4] 33.1% | [5] 47.7% | [6] 53.7% | [7] 53.1% | [8] 48.4%
inactive: [1] 4.57% | [3] 33%

CC1CN(S(=O)(=O)c2ccc(C(=O)NCCCn3ccnc3)cc2)CC(C)O1 (configuration not stated)
active: [1] 87.8% | [2] 47.5% | [3] 67.9% | [4] 30.4% | [5] 87.1% | [6] 99.2% | [7] 95.5% | [8] 81.1%

CC(C)CCCCCCCCCCCCC(=O)NCC(=O)NC1C(O)C(O)C(Nc2ncnc3nc[nH]c23)OC1C(O)CO (configuration not stated)
active: [1] 96.9% | [2] 95.9% | [3] 94.2% | [4] 95.4% | [5] 96.7% | [6] 110% | [7] 98.1% | [8] 98.2%

CCCCCCCCCn1c2c(c(=N)c3c1CCC3)CCCC2
active: [1] 87.2% | [2] 90.4% | [3] 65.6% | [4] 85.3% | [5] 83.7% | [6] 111% | [7] 95.6% | [8] 94.6%

CCCCCCCC[n+]1cccc2c3ccccc3ccc21
active: [1] 78.5% | [2] 81.6% | [3] 59.1% | [4] 83.7% | [5] 77% | [6] 107% | [7] 92.8% | [8] 93.8%

CC[n+]1c(/C=C2\Sc3ccccc3N2C)ccc2cccc(C)c21
inactive: [3] 36.2%
active: [1] 47.9% | [2] 68% | [4] 79.5% | [5] 76.7% | [6] 109% | [7] 91.6% | [8] 87%

CC[C@@H]1CCC[C@@H](O)[C@@H](C)C(=O)O[C@H](C)[C@@H](C)C/C=C(C)/C(OC)=C\C(=O)N(C)C([C@@H](C)CC)C(=O)N(C)[C@@H](C(C)C)C(=O)N(C)[C@@H](COC)C(=O)N2CCC[C@H]2C(=O)N(C)[C@@H](C(C)C)C(=O)N2CCC[C@H]2C(=O)O1 (some centres not stated) ([NMeξIle][NMeV][NMeS](Me)P[NMeV]P; linker N-C via X1)
active: [1] 79.9% | [2] 86.5% | [3] 57.1% | [4] 87.5% | [5] 83% | [6] 104% | [7] 94.8% | [8] 93.1%

CC(=NNC(=S)Nc1ccccc1)c1ccccn1
inactive: [1] 41% | [3] -15.4%
active: [2] 70.5% | [4] 67.8% | [5] 78.3% | [6] 101% | [7] 90% | [8] 85.6%

CC(=O)Nc1ccc(SCC(=O)c2cc(C)n(Cc3cccs3)c2C)cc1
inactive: [3] -1.59% | [4] 5.47% | [5] -55.3% | [6] -90.8% | [7] -25.9% | [8] -31.9%
active: [1] 52.1% | [2] 40.1%

O=C(Nc1ccc2c(c1)OCCO2)C(c1cc2ccccc2o1)N1CCN(c2ccc(C(F)(F)F)cn2)CC1 (configuration not stated)
inactive: [1] 19.5% | [2] 6.65% | [3] -13.5% | [4] -14.1% | [5] -29.7% | [6] -44.4% | [7] -28% | [8] -10.8%

NC(=O)c1cc([N+](=O)[O-])ccc1NCc1ccc(O)cc1
inactive: [1] 25.3% | [3] 1.01%
active: [2] 43.5% | [4] 30% | [5] 48.6% | [6] 63.8% | [7] 67.8% | [8] 66.9%

CN(C)c1ccc(/C=C/c2ccc3c4ccccc4ccc3[n+]2-c2ccccc2)cc1
active: [1] 70.9% | [2] 82.3% | [3] 50.2% | [4] 79.4% | [5] 71.9% | [6] 104% | [7] 92.5% | [8] 83%

O=C(Nc1ccc(S(=O)(=O)N2CCCC2)cc1)c1ccc(CN2CCc3ccccc3C2)cc1
inactive: [1] 28.1% | [3] 8.79%
active: [2] 56.4% | [4] 56.9% | [5] 51.4% | [6] 74.5% | [7] 75.2% | [8] 68.7%

CCN(CC)c1ccc(/C=C/c2cccc[n+]2C)c(OC)c1
active: [1] 48.1% | [2] 75% | [3] 52.2% | [4] 77.1% | [5] 73.3% | [6] 106% | [7] 91.8% | [8] 85.7%

CN(Cc1cnc2nc(N)nc(N)c2n1)c1ccc(C(=O)NC(CCC(=O)O)C(=O)O)cc1 (configuration not stated)
active: [1] 66.2% | [3] 52.3% | [5] 76.1% | [6] 50.5% | [7] 46.2%
inactive: [2] 22% | [4] 10.5% | [8] 19.9%

COc1ccccc1C(=O)Nc1nc2ccccc2s1
active: [1] 85.4% | [2] 79.6% | [3] 56.6% | [4] 71% | [5] 85.9% | [6] 86.4% | [7] 88% | [8] 75.6%

c1ccc(-c2ccc(-c3nc(-c4ccccn4)no3)cc2)cc1
active: [1] 43.5% | [2] 35.9% | [4] 39.4% | [5] 42.4% | [7] 54.8% | [8] 30.9%
inactive: [3] -28.2% | [6] 13.6%

COc1ccc(C2=Nn3c([n+](C)c4ccccc43)SC2)cc1
active: [1] 45.3% | [2] 68.3% | [4] 66.5% | [5] 59.1% | [6] 95.7% | [7] 86.5% | [8] 78.7%
inactive: [3] 21.8%

CC1CCc2nc(NC(=O)CSc3nc4ccccc4o3)sc2C1 (configuration not stated)
inactive: [1] 14.2% | [2] 15.8% | [3] -11.1% | [4] -33.6% | [5] 5.74% | [6] -27.5% | [7] 7.34% | [8] -33.5%

CCOc1cc(/C=C2\CN(CC)C/C(=C\c3ccc(O)c(OCC)c3)C2=O)ccc1O
inactive: [3] 4.46%
active: [1] 65.4% | [2] 62.4% | [4] 51.8% | [5] 47.3% | [6] 91.2% | [7] 87.2% | [8] 82.6%

CC(=O)NC(c1ccc2ccccc2c1)c1ccc2cccnc2c1O (configuration not stated)
active: [1] 81.5% | [2] 79.2% | [3] 70.4% | [4] 74.3% | [5] 86.3% | [6] 104% | [7] 87.6% | [8] 79.9%

CC1(C)CC(N2CCN(Cc3ccccc3)CC2)=CC(=[N+]2CCCCC2)C1
inactive: [1] 30.2% | [3] -6.45%
active: [2] 50.7% | [4] 40.7% | [5] 59.8% | [6] 88.3% | [7] 86.3% | [8] 74%

CCCC(=O)NC(c1ccc(Cl)cc1)c1ccc2cccnc2c1O (configuration not stated)
active: [4] 40.2% | [5] 71.8% | [6] 83.3% | [7] 74.9% | [8] 74.8%
inactive: [1] 31% | [2] 28% | [3] 15.5%

COc1ccc(C(=O)Nc2nnc(Cc3cccs3)s2)cc1OC
active: [2] 54.2% | [4] 52.5% | [5] 51.5% | [6] 70.7% | [7] 66.1% | [8] 72.3%
inactive: [1] 19% | [3] -3.67%

CN(Cc1ccccc1)C1=CC(=[N+]2CCCC2)CC(C)(C)C1
active: [1] 64.6% | [2] 67.9% | [4] 63.1% | [5] 44.2% | [6] 109% | [7] 79.9% | [8] 89.6%
inactive: [3] 7.51%

Cn1nccc1C(=O)N/N=C/c1c(O)ccc2ccccc12
active: [1] 73.9% | [2] 74.6% | [3] 72% | [4] 71% | [5] 82.4% | [6] 101% | [7] 86.2% | [8] 71.1%
